Bioassay records deposited in PubChem by National Center for Advancing Translational Sciences (NCATS).
Shown are actives, neighbours in structure and some others; about 3.2% of the full set was active somewhere.
ERK AVP block: vasopressin-driven ERK pathway inhibition; HEK293-V1b, vasopressin-stimulated pERK AlphaScreen; Potency, µM (titrated, usually from 57.5 µM), hits mostly inhibitors; 72,000 compounds, 0.99% hits; further: nearly all actives have a fitted effect of over 55% in size
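HEK293 cells stably expressing V1b receptor, seeded overnight in 1% FBS, were treated with compounds for 30 min at 37C, then stimulated 5 min with 25 nM vasopressin; phospho-ERK read by AlphaScreen SureFire after lysis.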
Tau filament bind: binds recombinant human tau filaments; AID 596; Potency, µM (highest dose often 57.1 µM); recombinant tau filaments, thioflavin S fluorescence, 15 h; filaments grown with octadecylsulfate alongside compound; P10636; 71,000 compounds, 2% hits;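 further: actives lower thioflavin S fluorescence by blocking filaments or displacing dye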
Target sequence (P10636 whole entry, looked up): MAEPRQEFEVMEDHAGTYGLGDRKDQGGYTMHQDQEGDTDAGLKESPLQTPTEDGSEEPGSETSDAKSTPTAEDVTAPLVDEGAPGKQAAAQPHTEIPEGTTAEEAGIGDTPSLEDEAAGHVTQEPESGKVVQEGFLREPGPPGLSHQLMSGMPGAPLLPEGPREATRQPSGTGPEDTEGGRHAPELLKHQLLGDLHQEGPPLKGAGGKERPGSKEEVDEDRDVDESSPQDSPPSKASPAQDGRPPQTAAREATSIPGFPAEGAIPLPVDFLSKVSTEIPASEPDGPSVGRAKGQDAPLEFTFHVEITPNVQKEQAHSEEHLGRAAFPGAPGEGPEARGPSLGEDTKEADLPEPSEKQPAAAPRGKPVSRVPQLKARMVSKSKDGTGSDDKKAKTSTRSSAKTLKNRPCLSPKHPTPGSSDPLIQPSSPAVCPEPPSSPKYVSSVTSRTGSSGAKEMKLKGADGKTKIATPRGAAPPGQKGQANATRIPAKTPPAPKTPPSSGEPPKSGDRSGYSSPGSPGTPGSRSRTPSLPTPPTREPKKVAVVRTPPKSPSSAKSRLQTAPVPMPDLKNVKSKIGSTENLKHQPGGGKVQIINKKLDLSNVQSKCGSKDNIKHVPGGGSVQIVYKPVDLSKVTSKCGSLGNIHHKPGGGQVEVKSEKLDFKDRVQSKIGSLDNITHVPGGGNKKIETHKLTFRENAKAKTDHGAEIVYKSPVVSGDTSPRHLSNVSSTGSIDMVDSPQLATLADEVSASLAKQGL
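Assay mix: 1 uM His-tagged tau, 30 uM sodium octadecylsulfate, thioflavine S dye in HEPES/NaCl/DTT buffer. Compound is added prior to the inducer. Fluorescence after 15 h at 37 C.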
p53ts 39C kill: cytotoxicity in p53ts cells at nonpermissive temperature. Potency, µM (series often up to 46.1 µM), hits mostly cytotoxic. 130,000 compounds, 1.5% hits. H1299-p53A138V viability at 39C, ATP luminescence, 24 h; further: nearly all actives have a fitted effect of over 55% in size
p53ts 32C kill: cytotoxicity in p53ts cells at permissive temperature; H1299-p53A138V at 32C, ATP luminescence viability, 24 h; Potency, µM (highest dose often 46.1 µM), actives largely listed as cytotoxic; 130,000 compounds, 0.93% hits; further: nearly all actives have a fitted effect of over 55% in size
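ATP-content luminescence (ATPlite) read-out after 24 h compound exposure at 32C in H1299-p53A138V cells (600/well). Tested up to 46 uM. Normalized to DMSO (0%) and 100 uM tamoxifen (100% killing); Hill-fit AC50.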
DNA Pol III inh: blocks replication by bacterial DNA polymerase III holoenzyme | Potency, µM (highest dose often 57.1 µM) | 71,000 compounds, 0.25% hits | reconstituted DNA polymerase III holoenzyme replication, biochemical
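Reconstituted *E. coli* holoenzyme (0.35 nM Pol III, 1 nM beta, 154 nM SSB, 2 nM primase) was preincubated with compound for 15 min at RT. Synthesis on 1.4 nM ssM13Gori ran 35 min, then was stopped with PicoGreen/EDTA and read as dsDNA fluorescence.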
YjeE inh: displaces an ADP probe from E. coli YjeE (TsaE); P0AF67; purified YjeE enzyme, qHTS inhibition assay; Potency, µM; 71,000 compounds, 0.05% hits
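Purified YjeE (10 uM) with BODIPY Texas Red-labeled ADP probe (2 uM); compounds pin-transferred, 15 min at room temperature. Binding inhibition read as decreased fluorescence polarization; ADP titration as control.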
Hits are given with their value; – = inactive; ? = inconclusive; · = no result shown; ! = not confirmed by another sample; [ ] = dose if it differs, or a comment. The call rests on the fitted dose curve; in most records, active means well fitted curve in the direction sought with a large enough effect; inconclusive means small, poorly fitted or top-dose-only effect, or another doubt; inactive means no such curve, though single readings can be large; an effect the other way counts as inactive or inconclusive.

SMILES	ERK AVP block	Tau filament bind	p53ts 39C kill	p53ts 32C kill	DNA Pol III inh	YjeE inh
COc1cccc(-c2nccc(N(C)Cc3ccco3)n2)c1	–	–	10µM	10µM	–	–
CC12C=C(/C=C/CCc3ccco3)C(C)(C1)C(CCc1ccco1)CC2=O (stereo not given)	–[11.5 µM]	·	–[9.22 µM]	–[9.22 µM]	·	·
CN(CCCNC(=O)c1cc2c(Cl)nc3ccccc3c2s1)Cc1ccccc1	·	·	?	–	·	·
Cc1ccc(C(=O)C2CCN(CC(=O)Nc3ccc(N(C)C)cc3)CC2)cc1	16µM	20µM	–	–	–	–
Cc1ccccc1Nc1nn2c(=O)c3ccc(C(=O)NCc4cccs4)cc3nc2s1	·	·	–	–	·	·
CCCCCCOC(=O)C(C#N)c1nc2ccccc2nc1N1CCOCC1 (stereo not given)	–	2.51µM	–	–	–	–
CC(C)Oc1ccc2c(=O)cc(-c3ccccc3)oc2c1	–	·	?	?	·	·
CCCCCNC(=O)C(C#N)c1nc2ccccc2nc1N1CCCC1 (stereo not given)	–	–	–	–	–	–
CCN(CCCNC(=O)c1cc2c(=O)[nH]c3ccc(C)cc3c2s1)Cc1ccccc1	·	·	12.6µM	12.6µM	·	·
COc1ccc(CC(=O)Nc2ccc(-c3nnc(-c4ccccc4)o3)cc2)cc1OC	–	–	–	–	–	–
O=C(Nc1ccc(CN2CCOCC2)cc1)c1ccc(-c2ccc(Br)cc2)o1	32µM	–	–	–	–	–
O=S(=O)(Nc1cccc(-c2ccc(N3CCCCC3)nn2)c1)c1ccc(F)cc1F	·	·	?	12.6µM	·	·
Cc1ccc(-c2nc(-c3ccccn3)no2)cc1	·	·	0.4µM	0.5µM	·	·
CCOC(=O)CSc1nc2ccc(NC(=O)c3ccc(Cl)cc3)cc2s1	·	·	–	?	·	·
COc1ccc2c(c1)-c1nc(NC(=O)c3ccco3)sc1CC2	?	–	–	–	–	–
CS(=O)(=O)c1ncc(Cl)c(C(=O)N2CCN(c3cccc(Cl)c3)CC2)n1	·	·	2.51µM	12.6µM	·	·
O=c1cc(-c2ccccc2)oc2cc(O[C@H]3O[C@H](CO)[C@@H](O)[C@H](O)[C@@H]3O)c(O)c(O)c12	·	?	·	·	–	–
Cc1ccc(NC(=O)Nc2cccs2)c(C)c1	·	·	?	–	·	·
COc1ccc(CCN(C)CCCOc2ccc(S(=O)(=O)c3[nH]c4ccccc4c3C(C)C)cc2)cc1OC	–	–	13µM	25µM	–	–
Cc1c(O)ccc2c3c(c(=O)oc12)CCCC3	16µM	–	–	–	–	–
COC(=O)[C@@H]1C[C@H]1[C@@H](NC(=O)OCc1ccccc1)c1ccccc1	·	–	·	·	–	–
Cc1ccnc(N(C(=O)c2cccs2)C(=O)c2cccs2)c1	–	–	12.6µM	?	–	–
Nc1ccc(O)c(C(=O)O)c1	–	–	–	–[1.84 µM]	16µM!	–
Nc1cc(C(=O)c2cccs2)ccc1Cl	–	16µM	–	–	–	–
Oc1ccc(Nc2nc(-c3ccc(O)cc3)cs2)cc1	–	?	–	–	–	–
SMILES	ERK AVP block	Tau filament bind	p53ts 39C kill	p53ts 32C kill	DNA Pol III inh	YjeE inh
O=C(NCCc1nc2ccccc2n1CCOc1ccc(Cl)cc1)C1CCCCC1	·	·	?	–	·	·
CC(=O)Nc1ccc2nc(-c3ccccn3)[nH]c2c1	–	–	6.31µM	3.98µM	–	–
Cc1[nH]c2ccccc2c1C1(O)C(=O)N(Cc2ccccc2Cl)c2ccccc21 (stereo not given)	·	·	?	–	·	·
COc1cc(/C=C/C(=O)N2CCCCC2=O)cc(OC)c1OC	–	·	13µM	13µM	·	·
CC(C)CCNC(=O)NC(=O)CSc1nnc(COc2ccccc2Cl)o1	–	–	–	–	–	–
Cc1ccc(-n2ncc3c(NCCO)ncnc32)cc1Cl	·	·	15.8µM	–	·	·
Fc1ccc(-c2nnc(-c3ccc(Cl)cc3Cl)o2)cc1	·	–	13µM	5µM	–	–
Cc1ccc(-c2nc(-c3ccccn3)no2)cc1Cl	–	–	2.5µM	2µM	–	–
COc1ccc2c(C)c(CCC(=O)NCCc3ccc(OC)c(OC)c3)c(=O)oc2c1	·	·	–	–	·	·
COc1ccccc1-n1cc(C(=O)NCC(=O)N2CCN(c3ccccc3)CC2)c2ccccc2c1=O	–	–	13µM	13µM	–	–
CN(C)c1ccc(CN(Cc2ccco2)C(=O)c2ccc(C(C)(C)C)cc2)cc1	·	·	–	–	·	·
CC(C)Nc1nc(C#N)nc(NC(C)C)n1	?	12.6µM	–	–	–	–
CCN(CC)C(=O)C(C)N(C#N)c1nc(NC(C)C)nc(NC(C)C)n1 (stereo not given)	–	–	–	–	–	–
N#CCSc1nc(Nc2ccc3c(c2)OCO3)c2ccccc2n1	31.6µM	–	–	–	–	–
Cc1ccc(CN(C(=O)COc2ccccc2Cl)c2ccccn2)o1	·	·	–	?	·	·
COc1ccc(S(=O)(=O)Nc2cccc(-c3ccc(N4CCCCCC4)nn3)c2)cc1OC	·	·	?	–	·	·
Ic1ccc2c(c1)N(c1ccccc1)c1cc(Nc3ccc4nc5ccc(I)cc5[n+](-c5ccccc5)c4c3)ccc1N2	–[11.5 µM]	4µM	–[9.22 µM]	–[9.22 µM]	–[11.4 µM]	?
Cc1ccc(-c2onc(C)c2C)cc1S(=O)(=O)NCc1ccc(N(C)C)cc1	·	·	–	–	·	·
O=C(CC1(O)C(=O)N(CCc2ccccc2)c2ccc(Br)cc21)c1ccccc1 (stereo not given)	·	·	?	–	·	·
Cc1ccc(NC(=O)c2cccc(Cl)c2)nc1	–	–	–	–	–	–
O=C(CCc1ccccc1)Nc1ccc(NC(=O)c2ccco2)cc1	–	–	–	–	–	–
COc1cc(C(=O)Nc2ccc3[nH]c(=O)sc3c2)cc(OC)c1OC	·	·	–	–	·	·
Cc1ccc2cc3cc(C(=O)N4CC(C)CC(C)C4)oc3nc2c1 (stereo not given)	–	–	–	–	–	–
Cc1nc(-c2ccccc2)sc1-c1ccc(SCC(=O)Nc2cccc(C(F)(F)F)c2)nn1	·	·	10µM	–	·	·
CCCOc1ccc(CNC(=O)CCCN2C(=O)CSc3c2c(C)nn3-c2ccccc2)cc1	·	·	?	–	·	·
SMILES	ERK AVP block	Tau filament bind	p53ts 39C kill	p53ts 32C kill	DNA Pol III inh	YjeE inh
COc1ncc2nc(-c3cc(F)cc(F)c3)c(=O)n(C)c2n1	–	–	–	–	–	–
COC(=O)CSc1nsc(SCC(=O)OC)c1C#N	15.8µM	–	–	?	–	–
CO[C@]12C(COC(N)=O)C3=C(C(=O)C(C)=C(N)C3=O)N1CC1NC12 (stereo not given in full)	–	·	?	–	·	·
CC(C)Oc1ccc(C(=O)N2CC(=O)Nc3ccc(F)cc3C2c2ccc(F)cc2)cc1 (stereo not given)	·	·	–	–	·	·
CC(=O)Nc1ccc(-c2cn3ccsc3n2)cc1	–	–	?	10µM	–	–
CCN(CC)CC[n+]1ccc2c(C)c3[nH]c4ccc(O)cc4c3c(C)c2c1	–[11.5 µM]	4µM	–[9.22 µM]	–[9.22 µM]	1.3µM	–
Cc1cccc(CS(=O)(=O)c2ncc(Cl)c(C(=O)Nc3nnc(C(C)C)s3)n2)c1	·	·	5µM	16µM	·	·
N#CC(C(=O)NCc1ccccc1)c1nc2ccccc2nc1N1CCCC1 (stereo not given)	–	–	–	–	–	–
COc1ccc(CC(=O)Nc2cccc(-c3nnc(-c4ccc(C)cc4)o3)c2)cc1OC	7.94µM	–	–	?	–	–
CCc1ccc2oc(-c3cc(N=Cc4cccc(OC)c4O)ccc3O)nc2c1	–	13µM	10µM	10µM	–	–
